This is part of a sample that, as a whole, favours compounds with a hit. Of some 79,000 tested, about 15% had one in any assay. Calls of active or inactive are those of the source. No stated cut-off is given here; in the data, active means growth inhibition above about 70%; inactive means the rest.
How the values were obtained:
[1] = NCI Yeast Anticancer Drug Screen. Data for the rad50 strain (AID 155);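 further: 0% = growth of vehicle-only cultures of the same strain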; conditions: S. cerevisiae rad50 strain growth inhibition, stronger effect = higher value
How it was run: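 Vehicle-treated cultures provide the reference for the growth inhibition reported for compound-exposed, repair-deficient yeast.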

[2] = NCI Yeast Anticancer Drug Screen. Data for the mec2-1 strain (AID 157); conditions: S. cerevisiae mec2-1 strain, stronger effect = higher value
How it was run: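 Mutant yeast (mec2-1) grown with compound; growth inhibition relative to vehicle control reported.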

[3] = NCI Yeast Anticancer Drug Screen. Data for the sgs1 mgt1 strain (AID 161);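 further: 0% = growth of cultures given vehicle only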; conditions: S. cerevisiae sgs1 mgt1 strain, stronger effect = higher value
How it was run: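 Yeast cells carrying a defined DNA-repair defect were exposed to test compounds. Growth inhibition was measured relative to vehicle-treated controls.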

[4] = NCI Yeast Anticancer Drug Screen. Data for the cln2 rad14 strain (AID 165);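 further: 0% = growth equal to vehicle treated cultures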; conditions: S. cerevisiae cln2 rad14 strain, stronger effect = higher value
How it was run: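 Readout is yeast growth inhibition versus vehicle-treated controls, using a strain with cln2 and rad14 alterations exposed to compound.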

[5] = NCI Yeast Anticancer Drug Screen. Data for the bub3 strain (AID 167); conditions: S. cerevisiae bub3 mutant strain, stronger effect = higher value
How it was run: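 Mutant yeast screening strain plus compound; vehicle-treated cultures serve as the 0% inhibition reference.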

[6] = NCI Yeast Anticancer Drug Screen. Data for the mlh1 rad18 strain (AID 175); conditions: S. cerevisiae mlh1 rad18 strain growth inhibition, stronger effect = higher value
How it was run: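 Genetically defined yeast (DNA repair-deficient) exposed to compounds; growth inhibition determined relative to vehicle.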

[7] = at 5.0 µM (retest, dose inferred, filed as 0.5)
[8] = at 50.0 µM (retest, dose inferred, filed as 5.0)

Measured: growth inhibition

C1CC[CH]([Sn]([CH]2CCCCC2)[CH]2CCCCC2)CC1.C1CC[CH]([Sn]([CH]2CCCCC2)[CH]2CCCCC2)CC1
inactive: [1]; [7] 2% | [1]; [8] 34% | [1]; at 50.0 µM 31.5% | [2]; [7] 0% | [2]; [8] 34% | [2]; at 50.0 µM 63.3% | [3]; [7] 4% | [3]; [8] 17% | [4]; [7] 3% | [4]; [8] -9% | [4]; at 50.0 µM -30.2% | [5]; [7] 3% | [5]; [8] -2% | [5]; at 50.0 µM 9.5% | [6]; [7] 0% | [6]; [8] 4%
active: [3]; at 50.0 µM 75.7% | [6]; at 50.0 µM 87.9%

c1ccc(C[As+](c2ccccc2)(c2ccccc2)c2ccccc2)cc1
active: [1]; [8] 92% | [1]; at 50.0 µM 97.3% | [2]; [8] 94% | [2]; at 50.0 µM 97.7% | [3]; [8] 89% | [3]; at 50.0 µM 98.8% | [4]; [8] 75% | [4]; at 50.0 µM 94.7% | [5]; [8] 96% | [5]; at 50.0 µM 93% | [6]; [8] 89% | [6]; at 50.0 µM 97.7%
inactive: [1]; [7] 24% | [2]; [7] 4% | [3]; [7] 1% | [4]; [7] 1% | [5]; [7] 4% | [6]; [7] 11%

c1cc[c]([Sn]([c]2ccccc2)([c]2ccccc2)[c]2ccccc2)cc1
active: [3]; at 50.0 µM 86.5% | [6]; at 50.0 µM 81.9%
inactive: [1]; [7] -2% | [1]; [8] -3% | [1]; at 50.0 µM 60.2% | [2]; [7] -3% | [2]; [8] 1% | [2]; at 50.0 µM 53.4% | [3]; [7] 0% | [3]; [8] -2% | [4]; [7] -1% | [4]; [8] -4% | [4]; at 50.0 µM -20.4% | [5]; [7] 2% | [5]; [8] 2% | [5]; at 50.0 µM 46% | [6]; [7] 1% | [6]; [8] -4%

CSc1ncc(COP(=S)(OCc2cnc(SC)nc2N)OCc2cnc(SC)nc2N)c(N)n1
inactive: [1]; [7] -1% | [1]; [8] -2% | [1]; at 50.0 µM -39.3% | [2]; [7] 15% | [2]; [8] -6% | [2]; at 50.0 µM -5.35% | [3]; [7] 1% | [3]; [8] 3% | [3]; at 50.0 µM -15.9% | [4]; [7] 8% | [4]; [8] -3% | [4]; at 50.0 µM 23.9% | [5]; [7] -1% | [5]; [8] -3% | [5]; at 50.0 µM -2.3% | [6]; [7] -1% | [6]; [8] 9% | [6]; at 50.0 µM 23%

CC(=O)Nc1ccc(/C=N/N=C(/N)N[N+](=O)[O-])cc1
inactive: [1]; [7] -7% | [1]; [8] -1% | [1]; at 50.0 µM 61.5% | [2]; [7] -7% | [2]; [8] -2% | [2]; at 50.0 µM 63.8% | [3]; [7] -5% | [3]; [8] -1% | [3]; at 50.0 µM 52.9% | [4]; [7] -1% | [4]; [8] 1% | [5]; [7] -2% | [5]; [8] -6% | [6]; [7] 1% | [6]; [8] -9%
active: [4]; at 50.0 µM 83.8% | [5]; at 50.0 µM 71.5% | [6]; at 50.0 µM 81.3%

CCC[N+](CCC)(CCC)CCC.N#CN=C([SH2+])[SH2+].N#CN=C([SH2+])[SH2+].[Pt+2]
active: [1]; at 50.0 µM 79.3% | [3]; at 50.0 µM 89.9%
inactive: [1]; [7] -1% | [1]; [8] 7% | [2]; [7] -4% | [2]; [8] 2% | [2]; at 50.0 µM 44% | [3]; [7] 4% | [3]; [8] 39% | [4]; [7] -6% | [4]; [8] -7% | [4]; at 50.0 µM 14.1% | [5]; [7] -5% | [5]; [8] -1% | [5]; at 50.0 µM 14.1% | [6]; [7] 20% | [6]; [8] 57% | [6]; at 50.0 µM 49.9%

[Se]c1ncnc2nc[nH]c12
active: [6]; at 50.0 µM 84.2%
inactive: [1]; [7] 21% | [1]; [8] 57% | [1]; at 50.0 µM 57.9% | [2]; [7] 15% | [2]; [8] 37% | [2]; at 50.0 µM 38.7% | [3]; [7] 13% | [3]; [8] 41% | [3]; at 50.0 µM 37.9% | [4]; [7] 11% | [4]; [8] 23% | [4]; at 50.0 µM 2.25% | [5]; [7] -2% | [5]; [8] 60% | [5]; at 50.0 µM 39.2% | [6]; [7] 17% | [6]; [8] 68%

CC(Br)c1ccccc1 (configuration not stated)
inactive: [1]; [7] 1% | [1]; [8] 17% | [1]; at 50.0 µM 50.2% | [2]; [7] 1% | [2]; [8] 10% | [2]; at 50.0 µM 26.6% | [3]; [7] 2% | [3]; [8] 14% | [3]; at 50.0 µM 40.6% | [4]; [7] 3% | [4]; [8] 7% | [4]; at 50.0 µM -2.05% | [5]; [7] 6% | [5]; [8] 42% | [5]; at 50.0 µM 65.8% | [6]; [7] 5% | [6]; [8] 21%
active: [6]; at 50.0 µM 79.6%

CCCCCCCCCCCCC(=O)[O][Hg][c]1ccccc1
active: [1]; [7] 99% | [1]; [8] 99% | [1]; at 50.0 µM 99.2% | [2]; [7] 100% | [2]; [8] 100% | [2]; at 50.0 µM 99.5% | [3]; [7] 100% | [3]; [8] 100% | [3]; at 50.0 µM 99.5% | [4]; [7] 99% | [4]; [8] 99% | [4]; at 50.0 µM 99.3% | [5]; [7] 99% | [5]; [8] 99% | [5]; at 50.0 µM 100% | [6]; [7] 99% | [6]; [8] 99% | [6]; at 50.0 µM 99.5%
